Beta cell apopt = blocks beta cell apoptosis; AID 435005; hit rate 0.8% among 300,000; INS-1E cytokine-induced death, ATP luminescence, 48 h; percent of positive-control rescue, neutral wells zero; protection from apoptosis, % (test concentration not listed);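 active means Every replicate reaches about 75%, or at least half do and their mean reaches it too, limit read from the data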;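 further: 0% = cytokine-treated negative control wells and 100% = positive control rescue; higher means more ATP so stronger rescue from cytokine killing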
NTR1 ag = NTR1 (human) agonism; P30989; NTR1-U2OS beta-arrestin-GFP spot imaging, agonist mode; activation, % at 20 µM; hit rate 0.17% among 330,000;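 active means activation at or above 40% of the spot to cytoplasm intensity ratio, with at least 20 cells analyzed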;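 further: 0% = DMSO without peptide and 100% = 100 nM NTR1 peptide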
Target sequence (P30989 whole entry, looked up): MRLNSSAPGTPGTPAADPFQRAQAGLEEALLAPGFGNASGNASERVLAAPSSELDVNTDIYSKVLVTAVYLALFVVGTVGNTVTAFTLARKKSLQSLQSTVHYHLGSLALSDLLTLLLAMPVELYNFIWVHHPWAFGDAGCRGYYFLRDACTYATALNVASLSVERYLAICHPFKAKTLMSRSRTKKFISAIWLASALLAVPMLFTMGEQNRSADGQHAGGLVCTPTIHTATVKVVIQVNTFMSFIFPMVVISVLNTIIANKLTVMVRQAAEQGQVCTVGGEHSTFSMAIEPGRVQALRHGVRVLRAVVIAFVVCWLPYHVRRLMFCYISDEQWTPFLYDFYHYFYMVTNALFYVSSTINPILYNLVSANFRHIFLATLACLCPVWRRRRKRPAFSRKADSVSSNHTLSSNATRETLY
Bfl-1 A1 inh = inhibitors of the anti-apoptotic protein A1, read as caspase activation. MEF A1-2A-BIM cells, Caspase-Glo 3/7 luminescence, 3 h; percent of clofoctol response, vehicle zero. caspase activation, % (no concentration beside the values). hit rate 0.066% among 330,000;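 active means over half of replicate activation scores above 10%, or exactly half above 10 with the replicate mean above 10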
Jurkat NFkB inh = lowers PMA/ionomycin-induced NF-kB signal in Jurkat cells | PMA/ionomycin-induced NF-kB luciferase reporter, luminescence | inhibition, % at 4 µM | hit rate 0.53% among 330,000 | AID 435003; in the data active means inhibition above about 50%
697 NFkB inh = inhibitors of the PMA/ionomycin-induced NF-kB reporter in 697 B cells; 697 B-cell NF-kB luciferase reporter, 16 h; inhibition, % at 4 µM; hit rate 0.33% among 330,000; AID 435022; in the data active means inhibition above about 35%
Mdm2 MdmX PPI = inhibitors of human Mdm2/MdmX interaction; O15151+Q00987; SaOS-2 split-luciferase Mdm2/MdmX complementation, luminescence; inhibition, % at 8 µM; hit rate 3% among 330,000;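 active means inhibition of at least 50% at 8 µM in the primary screen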
Jurkat NFkB conf = inhibitors of the PMA/ionomycin-induced NF-kB reporter in Jurkat cells, retest; hit rate 27% among 2,700; shares compounds with Jurkat NFkB inh; Jurkat NF-kB luciferase, 16 h; inhibition, % at 4 µM;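 active means inhibition reaching about 45% at 4 µM in either replicate, limit read from the data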;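 further: plate controls were PMA/ionomycin stimulated DMSO wells for no effect and unstimulated DMSO wells for full effect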
697 NFkB conf = lowers PMA/ionomycin-induced NF-kB signal in 697 B cells. hit rate 35% among 2,000. inhibition, % at 4 µM. shares compounds with 697 NFkB inh. 697 B-cell NF-kB luciferase, 16 h; in the data active means inhibition mostly above about 28%, no sharp cut-off; inactive means mostly below about 22%
Mdm2-MdmX conf = confirmation of human Mdm2/MdmX interaction inhibitors. Mdm2-MdmX binding, luminescent assay. hit rate 55% among 10,000. shares compounds with Mdm2 MdmX PPI. AID 489028. inhibition, % at 8 µM; in the data active means inhibition above about 40%
Full FLuc ctr = full-length luciferase inhibition in Mdm2/MdmX counter-screen; shares compounds with Mdm2 MdmX PPI; SaOS-2 full-length luciferase counterscreen, luminescence; inhibition, % at 8 µM; hit rate 77% among 6,200; AID 504607;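 active means mean inhibition at 8 µM reaching about 37%, which flags the compound as non-specific, limit read from the data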;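 further: p53-null SaOS-2 cells with luciferase driven by a doxycycline-inducible promoter; compound on cells about two nights before reading with doxycycline added after day one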
Active calls of the source: *; ? = inconclusive; nt = no result shown. A selection: hits, their analogues and other compounds. The true share with any hit is near 3.8%.

SMILES	Beta cell apopt	NTR1 ag	Bfl-1 A1 inh	Jurkat NFkB inh	697 NFkB inh	Mdm2 MdmX PPI	Jurkat NFkB conf	Mdm2-MdmX conf	Full FLuc ctr	others
CC(=O)Nc1cc2nn(-c3ccccc3)nc2cc1Cl	-1	-2	0	-189	-349	-266	-80	nt	nt	697 NFkB conf=-206
CCOc1ccc(C(=O)N[C@H](C(=O)Nc2cccc(S(=O)(=O)N3CCOCC3)c2)C(C)C)cc1	nt	-1	nt	22	26	19	nt	nt	nt
CCN1/C(=C/c2ccc3cc(C)ccc3[n+]2CC)Sc2cc(C)c(C)cc21	nt	-4	nt	93*	65*	81*	74*	85*	39*	697 NFkB conf=80*
COc1cc(/C=C(/C#N)c2nc3ccccc3[nH]2)ccc1OCC(=O)Nc1ccccc1C	3	13	7.2*	53*	13	100*	19	17	nt
CSc1ccccc1NC(=O)CN(C)C(=O)c1ccc(NC(=O)c2cccs2)cc1	2	0	-1	11	8	10	nt	nt	nt
COc1ccc(/C=c2/sc3n(c2=O)C(c2ccccc2OC)C2=C(N=3)c3ccccc3CC2)cc1O (stereo not given)	30	7	-1	70*	-15	70*	51*	87*	30
COc1cc(=O)n(C)c2cc(N(C)C)ccc12	-11	-1	0	10	36*	21	nt	nt	nt	697 NFkB conf=6
CC(C)C(=O)Nc1ccc2nn(-c3ccccc3)nc2c1	0	0	-5	-255	-357	-201	-166	nt	nt	697 NFkB conf=-329
Cc1ccc2nc(CSc3nc(C)cc(C)c3C#N)[nH]c2c1	9	4	1	-179	-182	-126	-56	nt	nt
Cn1ncc2c(N3CCN(c4ccc(Cl)c(Cl)c4)CC3)ncnc21	?	8	0	59*	32	92*	60*	74*	99*
CSc1cccc(NC(=O)/C=C/c2ccccc2)c1	2	2	-4	-88	-81	-87	nt	nt	nt
CCOC(=O)N1CCC(NC(=O)c2ccc3c(c2)N=C(C)c2c(C)ccc(C)c2S3)CC1	21	5	0	65*	-42	68*	56*	64*	89*
COc1ccc(/C=N\NC(=O)c2cccc(F)c2)cc1COc1ccccc1	0	6	1	52*	12	58*	53*	64*	75*
CN(C)c1ccc(-c2nnc(-c3cccs3)o2)cc1	-3	2	-16	-161	-238	-50	-115	nt	nt
Cc1ccc(/C=C/C(=O)c2cc(Br)ccc2OC(=O)c2ccco2)cc1	8	3	2	-3	13	39	nt	nt	nt
Cc1cc(C)cc(OC(C)C(=O)Nc2ccccc2C(=O)NCc2cccnc2)c1 (stereo not given)	-5	3	-1	10	-8	15	nt	nt	nt
O=C(Nc1ccccc1C(=O)N1CCN(Cc2ccccc2)CC1)c1ccccc1	-9	-1	0	14	14	16	nt	nt	nt
Cc1ccc(/C(N)=N/OC(=O)c2cccc(F)c2)cc1	-5	1	-4	-136	-152	-59	nt	nt	nt
O=[N+]([O-])c1ccc(O)c(/C=N/Nc2nc3ccccc3[nH]2)c1	99*	0	-2	55*	-65	89*	34	52*	48*
Cc1ccc(C2(c3ccc(C)cc3)CC2C(=O)Nc2ccc([N+](=O)[O-])cc2O)cc1 (stereo not given)	125*	20	27*	23	97*	96*	nt	93*	49*	697 NFkB conf=97*
CC(SCc1ccccc1)C(=O)Nc1ccc(F)cc1 (stereo not given)	0	1	0	2	4	-9	nt	nt	nt
COc1ccc(-n2nnnc2-c2cccc(OC)c2)cc1	6	2	3	50	-5	56*	42	54*	66*
CCn1c(=O)c(C(=O)CN2CCN(S(=O)(=O)c3ccccc3)CC2)c(N)n(Cc2ccccc2)c1=O	-3	1	0	2	7	14	nt	nt	nt
CCn1c(/C=C/c2ccccc2)nc2ccccc21	26	3	-10	-170	-135	-164	-134	nt	nt
CC(C)(C)c1nnc(N/N=C/c2ccccc2O)n(N)c1=O	nt	-2	1	56*	-40	59*	73*	82*	22
SMILES	Beta cell apopt	NTR1 ag	Bfl-1 A1 inh	Jurkat NFkB inh	697 NFkB inh	Mdm2 MdmX PPI	Jurkat NFkB conf	Mdm2-MdmX conf	Full FLuc ctr	others
COc1ccc(N2CCc3c(C)nc4c(OC)cccc4c32)cc1	49	10	0	64*	-124	58*	31	57*	55*
CC1CCN(S(=O)(=O)c2ccc3c(c2)C(=NO)c2cc(S(=O)(=O)N4CCC(C)CC4)ccc2-3)CC1	104*	32	2	96*	97*	100*	17	100*	0	697 NFkB conf=93*
O=C(NCc1ccccc1F)C1CCCN1C(=O)Nc1ccc(F)cc1 (stereo not given)	3	0	0	3	14	13	nt	nt	nt
COc1ccc(C(=O)/C(=C\c2ccco2)N2C=CC=CC2=C(C#N)C#N)cc1	94*	39	2	65*	-3	100*	49*	99*	51*
O=C(Cc1ccc(N2CCNC2=O)cc1)N1CCCC(Nc2ccc(F)c(F)c2)C1 (stereo not given)	2	1	1	63*	-53	54*	16	75*	56*
COc1ccc(OCC(=O)N(C)CC2COc3ccccc3O2)cc1 (stereo not given)	-2	-2	0	4	9	18	nt	nt	nt
Cc1ccc(C(C(=O)NC(C)(C)C)N(CC2CCCO2)C(=O)c2csnn2)cc1 (stereo not given)	3	1	0	3	5	-8	nt	nt	nt
Cc1cc(-c2ccc(C)c(S(=O)(=O)NCc3cccc(Br)c3)c2)on1	-1	4	1	11	-6	23	nt	nt	nt
COc1ccc(N2CCc3c(C)nc4c(OC)cc(OC)cc4c32)cc1	nt	6	-1	51*	-24	51*	10	34	nt
COc1cc(OC)cc(-c2cc3nc(C)c(CCC(=O)NCc4ccccc4)c(C)n3n2)c1	5	2	2	14	38*	8	nt	nt	nt	697 NFkB conf=45*
COc1cccc2c1C(=O)c1c(O)c3c(c(O)c1C2=O)C[C@@](O)(C(=O)CO)C[C@@H]3O[C@H]1C[C@H](N)[C@@H](O)[C@H](C)O1	39	-4	1	94*	87*	94*	90*	100*	4	697 NFkB conf=92*

Screens deposited in PubChem by several laboratories.
